# Laboratory results taken from PubChem BioAssay (EPA / NIEHS).
# Results filed as inconclusive are left out. Activity calls are given as the source filed them. Rule for the calls, unless noted: active = hit-call score of the fitted dose curve at least 0.9, where 1 is the maximum; inconclusive = response in the unintended direction; inactive = score below 0.9.
# Columns and labels:
# [1] = target: Nuclear receptor subfamily 1 group I member 3 (Homo sapiens) (UniProt Q14994); experiment: ATG_CAR_TRANS: Attagene TRANS-FACTORIAL HepG2 Assay for human Constitutive Androstane Receptor (CAR) (AID 2282969); settings: HepG2 Attagene TRANS-FACTORIAL CAR reporter;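 note: activators raise reporter mRNA above DMSO so AC50 marks induction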
# Summary of the method: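 Readout is reporter mRNA induction, quantified by fluorescent primer extension and capillary electrophoresis after RT-PCR. Cells were HepG2 transiently carrying chimeric NR-Gal4 constructs with GAL4-UAS reporters, treated for 24 h; activity scored upward from DMSO.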
# [2] = target: X-box-binding protein 1 (Homo sapiens) (UniProt P17861); experiment: ATG_Xbp1_CIS: Attagene CIS-FACTORIAL HepG2 Assay for human X-box Binding Protein 1 (XBP1) (AID 2282972; active = hit-call score of the fitted dose curve at least 0.9, where 1 is the maximum; inactive = score below 0.9); settings: HepG2 XBP1 cis-element reporter, Attagene multiplex; actives raise or lower the signal
# Summary of the method: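 HepG2 cells transiently transfected with cis-regulated multiple reporter transcription units; endogenous transcription factor activity measured 24 hours after chemical dosing. Reporter mRNA quantified by RT-PCR, 6-FAM primer extension, HpaI digestion and capillary electrophoresis; bidirectional fitting versus DMSO.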
# [3] = target: Androgen receptor (Homo sapiens) (UniProt P10275); experiment: ATG_AR_TRANS: Attagene TRANS-FACTORIAL HepG2 Assay for human Androgen Receptor (AR) (AID 2282973); settings: HepG2 Attagene TRANS-FACTORIAL AR reporter transcription
# Summary of the method: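 Transfected HepG2, 24 h treatment, chimeric NR-Gal4 driving GAL4-UAS reporters. mRNA induction by RT-PCR/capillary electrophoresis fluorescence; DMSO as negative control and baseline.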
# [4] = ATG_M_19_TRANS: Attagene TRANS-FACTORIAL HepG2 Assay for M19 Transcription Factor (Internal Marker) (AID 2282974); settings: HepG2 Attagene TRANS-FACTORIAL M19 internal marker reporter
# Summary of the method: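 Cells: human HepG2, transiently transfected with multiplexed reporter transcription units. Exposure: 24 h. Detection: RT-PCR of reporter mRNA with capillary electrophoresis. Analysis: gain-of-signal vs DMSO.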
# [5] = target: Oxysterols receptor LXR-alpha (Homo sapiens) (UniProt Q13133); experiment: ATG_LXRa_TRANS: Attagene TRANS-FACTORIAL HepG2 Assay for human Liver X Receptor alpha (LXRa) (AID 2282980); settings: HepG2 Attagene TRANS reporter, LXRa transactivation
# Summary of the method: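 Transient HepG2 transfectants, 24 h dosing, RT-PCR/CE mRNA reporter quantitation; gain-of-signal vs DMSO.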
# [6] = target: Oxysterols receptor LXR-beta (Homo sapiens) (UniProt P55055); experiment: ATG_LXRb_TRANS: Attagene TRANS-FACTORIAL HepG2 Assay for human Liver X Receptor beta (LXRb) (AID 2282981); settings: HepG2 Attagene TRANS GAL4-LXRb reporter, mRNA
# Summary of the method: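 Transient transfection HepG2 (multiplexed RTUs, GAL4-UAS); NR-Gal4 chimera; 24 h exposure; RNA → RT-PCR → 6-FAM primer extension → HpaI → CE; increase vs DMSO.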
# [7] = target: Hepatocyte nuclear factor 4-alpha (Homo sapiens) (UniProt P41235); experiment: ATG_HNF4a_TRANS: Attagene TRANS-FACTORIAL HepG2 Assay for human Hepatocyte Nuclear Factor 4 alpha (HNF4a) (AID 2282982); settings: HepG2 HNF4a transactivation reporter, mRNA readout
# Summary of the method: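 Readout is fluorescent reporter-transcript fragments resolved by capillary electrophoresis after RT-PCR from HepG2 cells dosed for 24 h. Cells carried transfected GAL4-UAS reporter constructs measuring exogenous NR-GAL4 chimera activity; DMSO served as baseline.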
# [8] = ATG_M_32_TRANS: Attagene TRANS-FACTORIAL HepG2 Assay for M32 Transcription Factor (Internal Marker) (AID 2282984); settings: HepG2 Attagene TRANS M32 internal marker reporter
# Summary of the method: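 Measures reporter mRNA induction in human HepG2 liver cells after 24 h chemical treatment. Transcripts from transiently transfected GAL4-UAS reporter units are amplified, fluorescently labelled and sized by capillary electrophoresis; gain of signal relative to DMSO.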
# [9] = target: Transcriptional activator Myb (Homo sapiens) (UniProt P10242); experiment: ATG_Myb_CIS: Attagene CIS-FACTORIAL HepG2 Assay for human Myeloblastosis (Myb) Proto-Oncogene Transcription Factor (AID 2282986; active = hit-call score of the fitted dose curve at least 0.9, where 1 is the maximum; inactive = score below 0.9); settings: HepG2 Attagene CIS-FACTORIAL Myb reporter transcription; actives raise or lower the signal
# Summary of the method: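 Steps: transfect HepG2 with cis-regulated reporter units; dose with chemical for 24 h; isolate RNA, reverse-transcribe, PCR-amplify and FAM-label reporter sequences; digest with HpaI; resolve by capillary electrophoresis. Activity fitted in both directions relative to DMSO.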
# [10] = target: Nuclear respiratory factor 1 (Homo sapiens) (UniProt Q16656); experiment: ATG_NRF1_CIS: Attagene CIS-FACTORIAL HepG2 Assay for human Nuclear Respiratory Factor 1 (NRF1) Orphan Gene (AID 2282987; active = hit-call score of the fitted dose curve at least 0.9, where 1 is the maximum; inactive = score below 0.9); settings: HepG2 NRF1 cis-element reporter, Attagene multiplex; actives raise or lower the signal
# Summary of the method: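 Fluorescence intensity of labelled reporter cDNA fragments, resolved by capillary electrophoresis, served as readout for NRF1 cis-element activity. Transiently transfected HepG2 cells were dosed for 24 hours; activity in either direction was fitted against DMSO negative control.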
# [11] = ATG_VDRE_CIS: Attagene CIS-FACTORIAL HepG2 Assay for human Vitamin D Receptor Element (VDRE) (AID 2282968; active = hit-call score of the fitted dose curve at least 0.9, where 1 is the maximum; inactive = score below 0.9); settings: HepG2 VDRE cis-reporter transcription, actives raise or lower the signal
# Summary of the method: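 Reporter mRNA induction, quantified by capillary electrophoresis of fluorescently labelled RT-PCR products, was read 24 h after dosing HepG2 cells carrying transiently transfected cis-regulated reporter units; gain or loss relative to DMSO.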
# [12] = ATG_Hpa5_TRANS: Attagene TRANS-FACTORIAL HepG2 Assay for human GAL4-Hpa5 Hepatocyte Transcription Factor Basal Promoter (AID 2282975); settings: HepG2 Attagene GAL4-Hpa5 transcription reporter;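 note: hits are increases in reporter mRNA over DMSO baseline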
# Summary of the method: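 Basal-promoter GAL4 background control within the HepG2 trans-factorial panel of transiently transfected reporter units. Reporter mRNA is measured 24 h after dosing by RT-PCR and capillary electrophoresis, fitted for gain of signal versus DMSO.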
# [13] = target: Estrogen-related receptor gamma (Homo sapiens) (UniProt P62508); experiment: ATG_ERRg_TRANS: Attagene TRANS-FACTORIAL HepG2 Assay for human Estrogen-Related Receptor gamma (ERRg) (AID 2282977); settings: HepG2 Attagene TRANS reporter, ERRg transactivation;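 note: hits increase reporter signal over DMSO so potencies reflect activators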
# Summary of the method: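 HepG2 cells transiently transfected with multiplexed GAL4-UAS reporter units driven by chimeric NR-Gal4 proteins; 24 h exposure. Reporter mRNA quantified by RT-PCR, fluorescent labelling, HpaI digestion and capillary electrophoresis; gain of signal vs DMSO.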
# [14] = target: Bile acid receptor (Homo sapiens) (UniProt Q96RI1); experiment: ATG_FXR_TRANS: Attagene TRANS-FACTORIAL HepG2 Assay for Farnesoid X Receptor (FXR) (AID 2282979); settings: HepG2 Attagene TRANS FXR-GAL4 reporter transcription;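 note: hits raise reporter mRNA above DMSO so AC50 marks FXR activation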
# Summary of the method: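 Chimeric FXR-GAL4 activity in transiently transfected human HepG2 liver cells is scored as induction of reporter mRNA after 24 h of dosing. Detection uses RT-PCR with fluorescent labelling and capillary electrophoresis, with DMSO serving as baseline.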
# [15] = target: Nuclear receptor subfamily 4 group A member 2 (Homo sapiens) (UniProt P43354); experiment: ATG_NURR1_TRANS: Attagene TRANS-FACTORIAL HepG2 Assay for human Nuclear Receptor Related Protein 1 (NURR1) (AID 2282985); settings: HepG2 Attagene TRANS reporter, mRNA readout
# Summary of the method: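 Transient transfection of HepG2, human liver cells, with multiple GAL4-UAS reporter transcription units. Cells dosed 24 h, RNA isolated, reverse-transcribed, PCR-amplified, FAM-labelled, HpaI-digested, sized by capillary electrophoresis. DMSO served as negative control.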
# [16] = target: Steroid hormone receptor ERR1 (Homo sapiens) (UniProt P11474); experiment: ATG_ERRa_TRANS: Attagene TRANS-FACTORIAL HepG2 Assay for human Estrogen-Related Receptor alpha (ERRa) (AID 2282971); settings: HepG2 Attagene TRANS reporter, ERRa transactivation
# Summary of the method: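 HepG2 cells were transiently transfected with multiple GAL4-UAS reporter units, then dosed with compound for 24 h. Total RNA was reverse-transcribed, reporter cDNA PCR-amplified and fluorescently labelled, and fragments resolved by capillary electrophoresis; induction was compared with DMSO.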
# [17] = target: Glucocorticoid receptor (Homo sapiens) (UniProt P04150); experiment: ATG_GR_TRANS: Attagene TRANS-FACTORIAL HepG2 Assay for human Glucocorticoid Receptor (GR) (AID 2282978); settings: HepG2 Attagene TRANS GR reporter, mRNA transcription;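 note: activators score as hits since higher reporter transcript over DMSO is fitted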
# Summary of the method: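 In this trans-factorial format, exogenous NR-GAL4 chimeric proteins in transfected HepG2 cells regulate GAL4-UAS reporter transcription. After 24 h treatment, reporter mRNA induction relative to DMSO is read by RT-PCR and capillary electrophoresis.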
# [18] = ATG_GAL4_TRANS: Attagene TRANS-FACTORIAL HepG2 Assay for GAL4 (Internal Marker) (AID 2282976); settings: HepG2 Attagene TRANS GAL4 internal marker reporter
# Summary of the method: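 Fluorescence from capillary electrophoresis of labelled RT-PCR products quantifies reporter mRNA induction after 24 h dosing of HepG2 cells carrying transfected GAL4-UAS reporter transcription units. Vehicle DMSO serves as baseline.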
# [19] = ATG_M_06_TRANS: Attagene TRANS-FACTORIAL HepG2 Assay for M06 Transcription Factor (Internal Marker) (AID 2282983); settings: HepG2 Attagene TRANS M06 internal marker reporter;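 note: reporter transcript level by RT-PCR then capillary electrophoresis fluorescence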
# Summary of the method: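 Measured by capillary electrophoresis of fluorescently labelled RT-PCR products, this endpoint reflects reporter mRNA in HepG2 cells harbouring exogenous NR-GAL4 reporter constructs after 24 h exposure, with DMSO as baseline.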
# Chain of Estrogen-related receptor gamma (Homo sapiens) (P62508 whole entry, looked up, the tested form may be a part): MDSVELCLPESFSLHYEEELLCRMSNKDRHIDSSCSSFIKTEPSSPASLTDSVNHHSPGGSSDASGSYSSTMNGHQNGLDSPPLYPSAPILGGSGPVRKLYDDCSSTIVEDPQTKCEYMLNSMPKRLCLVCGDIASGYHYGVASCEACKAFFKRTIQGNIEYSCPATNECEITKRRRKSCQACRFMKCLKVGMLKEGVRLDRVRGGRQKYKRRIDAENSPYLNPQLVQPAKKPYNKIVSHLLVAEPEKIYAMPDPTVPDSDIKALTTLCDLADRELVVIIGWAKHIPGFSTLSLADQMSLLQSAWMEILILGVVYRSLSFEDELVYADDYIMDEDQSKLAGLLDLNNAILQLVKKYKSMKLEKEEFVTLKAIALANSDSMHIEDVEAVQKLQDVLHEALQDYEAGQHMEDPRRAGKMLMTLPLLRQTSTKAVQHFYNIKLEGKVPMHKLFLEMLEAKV
# Chain of Nuclear receptor subfamily 1 group I member 3 (Homo sapiens) (Q14994 whole entry, looked up, the tested form may be a part): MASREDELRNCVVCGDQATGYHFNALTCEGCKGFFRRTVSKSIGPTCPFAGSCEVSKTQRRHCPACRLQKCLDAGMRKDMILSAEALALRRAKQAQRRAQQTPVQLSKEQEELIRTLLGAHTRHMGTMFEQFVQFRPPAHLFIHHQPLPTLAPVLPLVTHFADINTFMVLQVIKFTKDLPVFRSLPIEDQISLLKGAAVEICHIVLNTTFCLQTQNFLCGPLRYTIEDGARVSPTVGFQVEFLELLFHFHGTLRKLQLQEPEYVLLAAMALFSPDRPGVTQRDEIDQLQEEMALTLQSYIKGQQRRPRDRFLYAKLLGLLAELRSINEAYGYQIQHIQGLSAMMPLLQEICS
# Chain of Transcriptional activator Myb (Homo sapiens) (P10242 whole entry, looked up): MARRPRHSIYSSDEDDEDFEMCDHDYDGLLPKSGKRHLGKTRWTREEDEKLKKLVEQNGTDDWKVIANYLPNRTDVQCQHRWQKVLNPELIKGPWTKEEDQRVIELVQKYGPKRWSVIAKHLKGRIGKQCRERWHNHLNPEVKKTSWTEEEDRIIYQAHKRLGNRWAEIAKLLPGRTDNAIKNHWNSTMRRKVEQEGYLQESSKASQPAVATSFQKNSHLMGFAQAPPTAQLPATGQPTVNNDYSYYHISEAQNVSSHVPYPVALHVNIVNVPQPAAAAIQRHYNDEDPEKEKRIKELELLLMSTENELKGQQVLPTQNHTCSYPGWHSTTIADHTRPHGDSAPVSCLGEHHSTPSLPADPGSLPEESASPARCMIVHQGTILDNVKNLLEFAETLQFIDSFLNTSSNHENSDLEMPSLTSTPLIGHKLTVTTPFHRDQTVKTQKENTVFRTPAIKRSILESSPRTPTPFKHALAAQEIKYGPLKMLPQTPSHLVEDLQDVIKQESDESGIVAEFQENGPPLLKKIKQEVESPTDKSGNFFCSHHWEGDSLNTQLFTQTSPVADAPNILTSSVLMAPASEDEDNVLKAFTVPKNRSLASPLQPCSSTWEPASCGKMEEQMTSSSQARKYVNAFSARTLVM
# Chain of Oxysterols receptor LXR-alpha (Homo sapiens) (Q13133 whole entry, looked up): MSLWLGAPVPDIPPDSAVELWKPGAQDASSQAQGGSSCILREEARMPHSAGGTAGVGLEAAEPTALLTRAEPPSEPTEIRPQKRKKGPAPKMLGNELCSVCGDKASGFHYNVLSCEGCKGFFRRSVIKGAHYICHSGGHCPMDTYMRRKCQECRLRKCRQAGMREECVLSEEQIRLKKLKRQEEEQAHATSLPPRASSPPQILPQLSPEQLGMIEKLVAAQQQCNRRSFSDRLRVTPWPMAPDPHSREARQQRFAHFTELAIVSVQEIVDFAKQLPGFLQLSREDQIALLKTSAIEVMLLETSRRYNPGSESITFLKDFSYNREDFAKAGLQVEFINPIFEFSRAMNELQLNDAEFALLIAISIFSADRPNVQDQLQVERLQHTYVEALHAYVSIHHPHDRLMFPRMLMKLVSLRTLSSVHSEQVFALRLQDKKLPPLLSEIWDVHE
# Chain of Glucocorticoid receptor (Homo sapiens) (P04150 whole entry, looked up, the tested form may be a part): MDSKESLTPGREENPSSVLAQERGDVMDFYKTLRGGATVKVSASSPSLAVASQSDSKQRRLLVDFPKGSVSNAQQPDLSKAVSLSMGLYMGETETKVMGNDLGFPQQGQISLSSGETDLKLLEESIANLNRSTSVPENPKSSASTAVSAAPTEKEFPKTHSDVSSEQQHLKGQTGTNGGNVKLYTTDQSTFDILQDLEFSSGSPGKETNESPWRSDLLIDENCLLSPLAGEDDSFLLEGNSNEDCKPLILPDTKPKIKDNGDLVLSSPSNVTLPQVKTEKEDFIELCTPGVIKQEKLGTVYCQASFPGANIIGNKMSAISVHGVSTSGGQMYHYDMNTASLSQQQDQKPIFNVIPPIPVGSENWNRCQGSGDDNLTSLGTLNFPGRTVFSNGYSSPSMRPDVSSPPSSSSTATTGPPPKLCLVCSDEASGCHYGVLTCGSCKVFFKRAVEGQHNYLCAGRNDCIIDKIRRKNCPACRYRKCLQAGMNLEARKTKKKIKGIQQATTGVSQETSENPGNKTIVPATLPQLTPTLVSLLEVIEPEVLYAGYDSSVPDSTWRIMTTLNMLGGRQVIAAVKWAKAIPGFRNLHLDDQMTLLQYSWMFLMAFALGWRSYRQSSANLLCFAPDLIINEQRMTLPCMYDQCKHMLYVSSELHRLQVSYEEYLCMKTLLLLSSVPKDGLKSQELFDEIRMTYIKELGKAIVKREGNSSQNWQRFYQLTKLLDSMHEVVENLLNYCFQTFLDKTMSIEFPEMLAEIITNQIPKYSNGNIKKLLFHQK
# Chain of Nuclear respiratory factor 1 (Homo sapiens) (Q16656 whole entry, looked up, the tested form may be a part): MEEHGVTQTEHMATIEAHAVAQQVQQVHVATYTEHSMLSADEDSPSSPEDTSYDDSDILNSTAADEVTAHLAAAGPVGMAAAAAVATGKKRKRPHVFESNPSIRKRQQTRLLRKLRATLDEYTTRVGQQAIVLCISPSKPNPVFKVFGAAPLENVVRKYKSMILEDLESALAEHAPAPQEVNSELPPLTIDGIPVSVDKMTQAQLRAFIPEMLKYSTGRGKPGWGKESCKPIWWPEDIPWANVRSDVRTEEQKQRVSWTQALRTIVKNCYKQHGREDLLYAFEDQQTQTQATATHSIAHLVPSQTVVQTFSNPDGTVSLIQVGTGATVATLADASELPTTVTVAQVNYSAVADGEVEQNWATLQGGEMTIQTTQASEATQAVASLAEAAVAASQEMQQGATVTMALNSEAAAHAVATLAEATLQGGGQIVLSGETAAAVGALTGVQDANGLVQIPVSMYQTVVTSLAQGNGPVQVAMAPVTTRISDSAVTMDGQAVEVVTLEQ
# Chain of Oxysterols receptor LXR-beta (Homo sapiens) (P55055 whole entry, looked up, the tested form may be a part): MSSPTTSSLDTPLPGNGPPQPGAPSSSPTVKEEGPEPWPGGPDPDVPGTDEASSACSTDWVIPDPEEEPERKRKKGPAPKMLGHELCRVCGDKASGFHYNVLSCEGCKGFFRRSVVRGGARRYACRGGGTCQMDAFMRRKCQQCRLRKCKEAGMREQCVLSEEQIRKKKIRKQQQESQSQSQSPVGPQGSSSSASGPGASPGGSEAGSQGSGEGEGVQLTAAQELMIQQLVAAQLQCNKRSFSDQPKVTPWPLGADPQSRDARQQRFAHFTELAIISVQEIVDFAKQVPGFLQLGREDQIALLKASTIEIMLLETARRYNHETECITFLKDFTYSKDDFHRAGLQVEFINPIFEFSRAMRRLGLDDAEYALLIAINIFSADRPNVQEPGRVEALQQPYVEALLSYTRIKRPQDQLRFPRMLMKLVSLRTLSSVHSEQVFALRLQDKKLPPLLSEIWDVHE
# Chain of Hepatocyte nuclear factor 4-alpha (Homo sapiens) (P41235 whole entry, looked up, the tested form may be a part): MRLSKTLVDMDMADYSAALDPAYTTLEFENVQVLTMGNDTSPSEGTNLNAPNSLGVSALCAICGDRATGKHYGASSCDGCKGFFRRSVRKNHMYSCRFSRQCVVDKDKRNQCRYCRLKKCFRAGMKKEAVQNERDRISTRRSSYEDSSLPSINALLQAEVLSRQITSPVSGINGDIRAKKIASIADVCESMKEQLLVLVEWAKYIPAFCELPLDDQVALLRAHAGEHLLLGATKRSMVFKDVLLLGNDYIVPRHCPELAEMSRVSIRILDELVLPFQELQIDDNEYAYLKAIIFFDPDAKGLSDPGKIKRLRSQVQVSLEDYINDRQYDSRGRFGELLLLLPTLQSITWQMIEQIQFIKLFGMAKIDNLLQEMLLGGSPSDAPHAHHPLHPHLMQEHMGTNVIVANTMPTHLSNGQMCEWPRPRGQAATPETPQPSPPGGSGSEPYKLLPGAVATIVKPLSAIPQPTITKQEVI
# Chain of X-box-binding protein 1 (Homo sapiens) (P17861 whole entry, looked up): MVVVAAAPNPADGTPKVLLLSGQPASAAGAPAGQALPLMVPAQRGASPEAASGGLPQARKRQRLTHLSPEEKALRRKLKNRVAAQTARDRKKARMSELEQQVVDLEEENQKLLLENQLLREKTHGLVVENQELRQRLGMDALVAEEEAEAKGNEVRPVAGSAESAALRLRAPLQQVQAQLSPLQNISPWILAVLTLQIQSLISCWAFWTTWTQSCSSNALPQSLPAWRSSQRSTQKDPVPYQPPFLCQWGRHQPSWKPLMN
# Chain of Nuclear receptor subfamily 4 group A member 2 (Homo sapiens) (P43354 whole entry, looked up, the tested form may be a part): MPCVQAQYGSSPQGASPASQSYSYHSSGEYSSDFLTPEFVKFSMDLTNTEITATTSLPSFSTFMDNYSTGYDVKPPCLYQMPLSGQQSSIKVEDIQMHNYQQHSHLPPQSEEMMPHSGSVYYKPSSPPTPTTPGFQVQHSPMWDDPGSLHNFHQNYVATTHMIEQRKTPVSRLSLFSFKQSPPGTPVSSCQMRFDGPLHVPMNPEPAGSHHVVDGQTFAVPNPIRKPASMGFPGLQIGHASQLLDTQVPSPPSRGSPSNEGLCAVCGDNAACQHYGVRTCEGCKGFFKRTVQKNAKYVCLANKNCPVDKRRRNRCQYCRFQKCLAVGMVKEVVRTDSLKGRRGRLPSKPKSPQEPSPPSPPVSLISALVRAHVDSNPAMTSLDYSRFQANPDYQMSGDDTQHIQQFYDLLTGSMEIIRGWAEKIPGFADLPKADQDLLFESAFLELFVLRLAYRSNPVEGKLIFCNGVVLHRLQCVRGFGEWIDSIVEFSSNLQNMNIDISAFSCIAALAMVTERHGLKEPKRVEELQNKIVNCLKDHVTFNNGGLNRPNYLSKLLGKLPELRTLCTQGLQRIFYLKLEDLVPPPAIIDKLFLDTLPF
structure (smiles),measurement,setting,value
CCCCOC(=O)c1ccccc1C(=O)O,outcome,[1],inactive
same,outcome,[2],inactive
same,outcome,[3],inactive
same,outcome,[4],inactive
same,outcome,[5],inactive
same,outcome,[6],inactive
same,outcome,[7],inactive
same,outcome,[8],inactive
same,outcome,[9],inactive
same,outcome,[10],inactive
C#CCC1=C(C)C(OC(=O)C2C(C=C(C)C)C2(C)C)CC1=O (stereo not given),AC50,[11],7.01 µM (active)
same,outcome,[1],inactive
same,AC50,[2],84.6 µM (active)
same,outcome,[12],inactive
same,outcome,[13],inactive
same,outcome,[14],inactive
same,outcome,[6],inactive
same,outcome,[7],inactive
same,outcome,[8],inactive
same,outcome,[15],inactive
same,AC50,[9],93.4 µM (active)
same,outcome,[10],inactive
CC1=NNC(=O)N(/N=C/c2cccnc2)C1,outcome,[11],inactive
same,outcome,[2],inactive
same,outcome,[13],inactive
same,outcome,[5],inactive
same,outcome,[6],inactive
same,outcome,[7],inactive
same,outcome,[8],inactive
same,outcome,[15],inactive
same,outcome,[9],inactive
same,outcome,[10],inactive
CCOC(=O)COc1cc(-c2nn(C)c(OC(F)F)c2Cl)c(F)cc1Cl,outcome,[11],inactive
same,outcome,[16],inactive
same,outcome,[2],inactive
same,outcome,[4],inactive
same,outcome,[12],inactive
same,outcome,[13],inactive
same,outcome,[17],inactive
same,outcome,[5],inactive
same,outcome,[6],inactive
same,outcome,[7],inactive
same,outcome,[8],inactive
same,outcome,[15],inactive
same,outcome,[9],inactive
same,outcome,[10],inactive
CCC(=O)Nc1ccc(Cl)c(Cl)c1,outcome,[11],inactive
same,outcome,[1],inactive
same,outcome,[2],inactive
same,outcome,[3],inactive
same,outcome,[4],inactive
same,outcome,[12],inactive
same,outcome,[18],inactive
same,outcome,[5],inactive
same,outcome,[6],inactive
same,outcome,[7],inactive
same,outcome,[8],inactive
same,outcome,[15],inactive
same,outcome,[9],inactive
same,outcome,[10],inactive
COP(=O)(NC(C)=O)SC (stereo not given),outcome,[11],inactive
same,outcome,[1],inactive
same,outcome,[2],inactive
same,outcome,[12],inactive
same,outcome,[17],inactive
same,outcome,[5],inactive
same,outcome,[6],inactive
same,outcome,[7],inactive
same,outcome,[19],inactive
same,outcome,[9],inactive
same,outcome,[10],inactive
CCOP(=O)(OCC)Oc1cc(C)nc(C(C)C)n1,outcome,[2],inactive
same,outcome,[8],inactive
same,outcome,[15],inactive
same,outcome,[9],inactive
same,outcome,[10],inactive
CNC(=O)ON=C(C)SC,outcome,[11],inactive
same,outcome,[2],inactive
same,outcome,[4],inactive
same,outcome,[12],inactive
same,outcome,[17],inactive
same,outcome,[5],inactive
same,outcome,[6],inactive
same,outcome,[7],inactive
same,outcome,[8],inactive
same,outcome,[9],inactive
same,outcome,[10],inactive
CCOP(=S)(OCC)Oc1ccc([N+](=O)[O-])cc1,outcome,[1],inactive
same,outcome,[2],inactive
same,outcome,[17],inactive
same,outcome,[6],inactive
same,outcome,[7],inactive
same,outcome,[15],inactive
same,outcome,[9],inactive
same,outcome,[10],inactive
